# RGS16-Gao: RGS16-Galphao interaction regulator (human) | O15492+P09471 | 220,000 compounds, 0.38% hits | binding response (% of control), % at 10 µM | bead-based flow cytometry RGS16-Galphao binding, fluorescence; actives lie on both sides; call rule not given here;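 also: Galphao activated by GDP with aluminum fluoride before binding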
# Target sequence (O15492 whole entry, looked up): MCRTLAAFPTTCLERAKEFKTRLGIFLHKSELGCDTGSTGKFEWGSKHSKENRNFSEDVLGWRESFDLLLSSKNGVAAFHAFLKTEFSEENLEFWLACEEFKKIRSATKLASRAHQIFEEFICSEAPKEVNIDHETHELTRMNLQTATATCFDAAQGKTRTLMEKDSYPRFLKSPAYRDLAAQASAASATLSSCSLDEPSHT
# Target sequence (P09471 whole entry, looked up): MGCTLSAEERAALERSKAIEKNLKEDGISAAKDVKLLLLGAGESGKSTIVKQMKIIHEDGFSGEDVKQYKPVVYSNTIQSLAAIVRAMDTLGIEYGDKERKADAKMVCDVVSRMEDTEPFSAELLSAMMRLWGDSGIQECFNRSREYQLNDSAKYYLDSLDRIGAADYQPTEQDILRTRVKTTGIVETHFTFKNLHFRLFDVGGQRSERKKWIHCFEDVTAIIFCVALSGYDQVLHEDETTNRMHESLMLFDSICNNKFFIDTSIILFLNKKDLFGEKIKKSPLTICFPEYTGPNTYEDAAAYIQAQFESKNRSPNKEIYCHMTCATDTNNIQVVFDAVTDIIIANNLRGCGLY
# RGS4-Gao reg: modulates binding of RGS4 to human Galphao; Multiplexed bead flow cytometry; actives lie on both sides; 220,000 compounds, 0.33% hits; binding response (% of control), % at 10 µM; AID 1415; P09471; in the data active = binding response below about 49% or above about 150%; inactive = in between;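 also: fluorescent Galphao activated with aluminum fluoride binding bead-coupled RGS4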
# RGS7-Gao: human RGS7-Galphao interaction regulation; Multiplexed bead flow cytometry, RGS7-Galphao binding; actives lie on both sides; AID 1439; 220,000 compounds, 0.35% hits; binding response (% of control), % at 10 µM; P09471; in the data active = binding response below about 49% or above about 150%; inconclusive = no clear call, values can overlap the other calls; inactive = in between;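 also: fluorescent Galphao held in activated GDP-AlF4 state binding bead-coupled RGS7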
# Avidin bead fluor: compound fluoresces at 488/530 nm on avidin beads; compound fluorescence 488/530 nm, flow cytometry; active compounds read high; fluorescence (KMESF) at 10 µM; 220,000 compounds, 0.38% hits; AID 1775; in the data active = fluorescence above about 47
# RGS8-Gao reg: modulates binding of RGS8 to human Galphao. P09471. multiplexed bead flow cytometry; actives lie on both sides. response (percent of control binding), % at 10 µM. 220,000 compounds, 0.34% hits. AID 1423; in the data active = response below about 60% or above about 140%; inactive = in between;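 also: Galphao activated as the GDP aluminium fluoride complex binding bead-coupled RGS8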
# GSH fluor: GSH bead compound fluorescence profile; GSH beads flow cytometry, compound fluorescence 488/530 nm; active compounds read high; fluorescence (KMESF) at 10 µM; 190,000 compounds, 0.25% hits; in the data active = fluorescence above about 89;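 also: glutathione beads carrying GST-tagged Bcl family fusion proteins plus one bare bead set; values are compound well signal with DMSO vehicle wells as background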
# An asterisk follows results filed as active; ? = inconclusive; . = not tested or not shown. Compounds with a hit are over-represented: about 1.2% of the library has one in this group of screens.
SMILES,RGS16-Gao,RGS4-Gao reg,RGS7-Gao,Avidin bead fluor,RGS8-Gao reg,GSH fluor
O=C(Nc1ccc(Cl)c(C(F)(F)F)c1)N1CCCC(O)C1 (centres undefined),100.6,93.7,112.2,66*,96.1,14
CCOc1ccc(OCC)c(NC(=O)C2CCN(c3ncccn3)CC2)c1,104.2,99.9,100.7,15,100.3,33
Cc1ccccc1OCC(=O)N=Nc1c(O)n(C)c2ccccc12,101.5,98.2,?,4,102.2,.
O=C(NCCCn1ccnc1)c1cc(S(=O)(=O)N2CCOCC2)c(Cl)cc1Cl,102.4,100.4,102.0,8,97.1,249*
Cc1nc2ccccc2c(=O)n1NC(=O)c1cccnc1Cl,96.9,100.8,96.2,6,101.0,11
O=c1cc(C(F)(F)F)[nH]c2c(OC(F)(F)F)cccc12,100.9,102.8,?,3,101.0,.
Cc1ccc(S(=O)(=O)Nc2ccccc2C=Nc2cccc(C)c2C)cc1,105.6,93.2,93.2,6,100.1,11
CC1Cc2ccccc2N1C(=O)CN1C(=O)C(=O)N(Cc2ccccc2)C1=O (centres undefined),105.1,96.3,95.9,7,98.0,260*
CC(=O)Nc1ccc2c(c1)C(=O)c1ccccc1C2=O,100.7,106.2,113.9,59*,101.4,27
COc1cc(C(=O)COC(=O)CNC(=O)C2CCCCC2)cc(OC)c1OC,101.3,103.0,107.0,53*,102.3,15
Cc1cc(NC(=O)c2ccc(S(=O)(=O)N(C)C)cc2)n(-c2ccccn2)n1,104.3,108.5,122.5,88*,104.0,26
CCOC(=O)c1c(C)oc2ccc(NS(=O)(=O)c3cccs3)cc12,95.0,103.4,99.5,14,98.5,15
CCN(CC)c1ccc(/C=N\N2CCN(Cc3ccc(C)cc3)CC2)cc1,109.3,104.9,105.6,12,102.8,20
O=C1c2ccccc2C(=O)c2cc(NC(=O)C3CC3)ccc21,89.7,101.1,97.5,6,102.0,15
O=C(CCCn1c(=O)c2ccccc2n(Cc2ccccc2)c1=O)NCc1ccco1,136.4,127.4,122.0,60*,109.5,10
O=C(O)/C=C/C(=O)Nc1ccc2nccnc2c1,99.8,102.7,96.5,11,100.7,23
Cn1c(=O)c(Oc2ccc(Cl)cc2)c(O)c2ccccc21,114.6,102.7,102.3,3,105.9,10
COCCN(C(=O)Nc1ccc(OC)cc1OC)C1CCN(C(C)C)CC1,103.5,105.0,133.1,51*,104.0,35
CCn1nnc(NC(=O)c2cccnc2Cl)n1,104.7,97.7,98.6,9,101.0,259*
O=S(=O)(N/N=C\c1cccnc1)c1ccccc1,107.5,100.9,105.4,7,106.6,352*
COc1ccc(NC(=O)CCC(=O)OC(C(=O)c2ccccc2)c2ccccc2)cc1 (centres undefined),100.7,100.0,106.3,55*,101.3,27
COC(=O)c1ccc(/C=N/OCC(=O)NCc2ccc(F)cc2)cc1,109.9,111.9,?,54*,100.4,16
COC(=O)CNC(c1ccccc1)c1cc(Cl)ccc1NC(=O)c1cccc(Cl)c1 (centres undefined),108.1,102.4,105.0,3,102.2,19
C=C(C)c1cccc(C(C)(C)NC(=O)NCCCn2ccnc2)c1,100.2,101.5,102.7,50*,100.9,25
CCCCc1nnc(NC(=O)C(C)Sc2nc(O)c(Cc3ccccc3)c(=O)[nH]2)s1 (centres undefined),101.3,102.1,97.4,11,98.8,20
SMILES,RGS16-Gao,RGS4-Gao reg,RGS7-Gao,Avidin bead fluor,RGS8-Gao reg,GSH fluor
CC(C)C(OC(=O)c1cc2sccc2n1C)C(=O)NCC1CCCO1 (centres undefined),155.1,113.7,114.9,7,118.4,254*
Cc1cc(NS(=O)(=O)c2ccc(NC(=O)CSc3nc4ncc(Br)cc4[nH]3)cc2)nc(C)n1,104.2,101.6,?,5,104.4,.
COc1ccc2c(c1)CCC(C)N2C(=O)C(=O)c1c[nH]c2ccccc12 (centres undefined),89.2,90.5,?,5,94.3,.
CN1N=C(C(C)(C)C)CSC1=Nc1ccccc1,97.2,98.1,?,6,100.4,.
COc1ccc(OCC(=O)O/N=C(\N)Cc2ccc(Cl)cc2)cc1,99.6,101.3,107.7,54*,97.1,22
Cc1cc2cc(CNC(=O)C(C)Oc3ccccc3)ccc2n1C (centres undefined),96.4,98.9,?,8,100.2,.
Cn1c(=O)cc(SCC(=O)N2CCCC2)c2ccccc21,93.9,97.7,101.2,6,100.8,38

# Compound activity deposited in PubChem by NMMLSC.
